The record followed here is PubChem BioAssay (NCI).

SMILES strings stand for the structures. About 83,000 compounds went through this panel and 20% of them were active in at least one assay; those are over-represented in the sample as a whole.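 The test compound was applied at a single concentration to cells in 96-well plates for 48 hours, and percent growth was recorded.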 A number with no mark means an inactive call. The source made the active and inactive calls. How the source made its calls: active means growth percent below 10; inactive means the rest.

What all share (assay): NCI-60 one-dose screen, 48 h (100 = growth as untreated, 0 = no growth, -100 = all killed)
Test [1] relates to SK-MEL-2 melanoma. As to conditions: 10 µM unless noted.
Test [2] relates to EKVX NSCLC. To be noted: 10 µM unless noted.
The subject of test [3] is SN12C renal. As to conditions: 10 µM unless noted.
Test [4] deals with UO-31 renal. To be noted: 10 µM unless noted.
Test [5] concerns TK-10 renal. To be noted: 10 µM unless noted.
The test system of test [6] is ACHN renal. As to conditions: 10 µM unless noted.
Test [7] has as its system CAKI-1 renal. As to conditions: 10 µM unless noted.
In test [8] the test system is A498 renal. As to conditions: 10 µM unless noted.
Test [9] concerns CCRF-CEM leukemia. To be noted: 10 µM unless noted.
Test [10] has as its system MOLT-4 leukemia. As to conditions: 10 µM unless noted.
The test system of test [11] is SR leukemia. As to conditions: 10 µM unless noted.
The test system of test [12] is RPMI-8226 leukemia. As to conditions: 10 µM.
The test system of test [13] is OVCAR-8 ovarian. To be noted: 10 µM unless noted.
Test [14] relates to OVCAR-5 ovarian. To be noted: 10 µM unless noted.
For test [15], the system named is OVCAR-4 ovarian. As to conditions: 10 µM unless noted.
Test [16] has as its system IGROV1 ovarian. To be noted: 10 µM unless noted.
Test [17] concerns OVCAR-3 ovarian. As to conditions: 10 µM unless noted.
Test [18] concerns HS 578T breast. To be noted: 10 µM unless noted.
Test [19] relates to NCI/ADR-RES ovarian. To be noted: 10 µM unless noted.
The test system of test [20] is SK-OV-3 ovarian. To be noted: 10 µM.

As to `O=C(NCc1ccc(F)cc1)C1CN(c2ccc(Cl)cc2)N(c2ccc(Cl)cc2)C1=O` (stereo unspecified), the growth is 64.6% in test [1]; 74.8% in test [2]; 83% in test [3]; 51% in test [4]; 100% in [5]; 75.6% in test [6]. In addition, the growth in test [7] is 57.6%; in test [8], 39.8%; in test [9], 61.8%; in test [10], 37.1%; in test [11] it was 24.3%; in test [12], 72.8%. Also, the growth is 80% in test [13]; 85.6% in test [14]; 66.6% in test [15]; 77.4% in [16]; 9.08% (active) in test [17]; 52.6% in [18]. Besides, the growth in test [19] is 52.9%.
For `Clc1ccc(C2=NN(c3ccccc3)[C@H](c3cn(-c4ccccc4)nc3-c3ccccc3)C2)cc1`, the growth in [1] was 97.7%; in test [2], 94.9%; in test [3] it was 103%; in test [4], 94.8%; in [5] it was 114%; in test [6] it was 103%. Also, the growth is 99.9% in test [7]; 109% in test [8]; 116% in test [9]; 93.6% in test [10]; 118% in [11]; 112% in test [12]. The growth in test [13] was 106%; in test [14], 97.8%; in [15], 105%; in test [20] it was 107%; in [16] it was 104%; in test [17], 113%. The growth in test [18] is 131%; in test [19] it was 105%.
With `OB(O)c1ccccc1`, the growth is 107% in test [1]; 108% in test [2]; 112% in [3]; 91.3% in test [4]; 105% in test [5]; 107% in test [6]. In addition, the growth was 96.5% in test [7]; 106% in [8]; 100% in test [9]; 96.9% in test [10]; 88% in test [11]; 102% in [12]. The growth is 105% in test [13]; 108% in test [14]; 115% in test [15]; 114% in test [16]; 114% in [17]; 102% in test [18]. Besides, the growth in test [19] was 104%.
As for `FC(F)(F)Oc1ccc2c(c1)C[C@H]1C[C@@H](c3ccoc3)N2O1`, the growth in test [1] is 118%; in test [2], 93.9%; in test [3] it was 110%; in test [4] it was 100%; in [5], 97.4%; in [6], 94%. In addition, the growth in test [7] was 82.6%; in test [8] it was 93.2%; in [9] it was 102%; in test [10], 96.4%; in test [11] it was 98.3%; in test [12], 92.3%. The growth in [13] is 101%; in test [20] it was 106%; in test [16] it was 108%; in test [17], 112%; in test [19], 98.3%.
For `Cc1cc[n+](CCc2ccccc2)cc1`, the growth is 107% in [1] and 80.6% in [2].
In the case of `COc1cccc2c(=O)c3c(sc12)c(NCCN(C)C)nc1ccccc13`, the growth in test [1] was 49.1%; in [2] it was 26.2%; in [3] it was 34.9%; in test [4], 12.2%; in test [5], 47.2%; in [6], 8.6% (active). Also, the growth was 26.2% in [7]; -15.7% (active) in [8]; 20.9% in [9]; -14.6% (active) in [10]; -21.2% (active) in test [11]; -20.1% (active) in test [12]. For the same compound, the growth in test [13] is 25.2%; in test [14], 40.8%; in test [15], -14.4% (active); in [16], 21%; in test [17], 24.9%; in test [18], 13.6%. In [19], the growth is 29.4%.
For `COc1cc(-c2ccc3cc(OC)c(OC)c(OC)c3c2)cc(OC)c1OC`, the growth in test [1] is 61%; in test [2], 65.7%; in test [3], 92.9%; in test [4], 35.5%; in test [5], 85.7%; in test [6] it was 79.8%. Further, the growth is 42.5% in test [7]; 77.3% in test [8]; 55.2% in test [9]; 83.9% in test [10]; 4.29% (active) in test [11]; 53.1% in test [12]. Besides, the growth is 78.4% in test [13]; 82% in test [14]; 61.2% in test [15]; 76.7% in [20]; 68.6% in test [16]; 78.9% in test [17]. For the same compound, the growth was 69.1% in test [18] and 36.6% in test [19].
Turning to `COc1cc(C2C3=C(COC3=O)N(CCO)c3cc4c(cc32)OCO4)cc(OC)c1O` (stereo unspecified), the growth in test [1] is 25%; in test [2], 57.2%; in test [3] it was 52.7%; in test [4], 57.9%; in [5], 61.8%; in test [6], 37.9%. The growth in [7] was 60.4%; in [8], -2.62% (active); in test [9], 28.6%; in test [10], 47.6%; in [11], 21.5%; in [12], 21.8%. For the same compound, the growth in test [13] is 42.8%; in test [14], 72%; in test [15] it was 48.3%; in test [20] it was 31.8%; in [16] it was 36%; in test [17] it was -25.9% (active). Also, the growth is 3.31% (active) in [18] and 73.3% in test [19].
Take `O=C1C(Cl)=C(NCCCN2CCOCC2)C(=O)c2ccccc21`: the growth was 104% in test [1]; 112% in test [2]; 82.8% in [3]; 61% in test [4]; 131% in [5]; 108% in test [6]. The growth is 102% in test [7]; 110% in [8]; 90.9% in [9]; 88.4% in test [10]; 39.2% in test [11]; 78.3% in test [12]. The growth in test [13] was 96.1%; in [14] it was 111%; in test [15] it was 77.1%; in [20], 102%; in test [16] it was 56.4%; in [17], 96.4%. Further, the growth in [18] was 99.7%; in test [19], 99.1%.
